# From publication PMC4336329 (PLoS ONE, 2015)
# Among all 310,000 compounds or so, about 14,000 (4.5%) showed an effect of 50% or more. Effects have a minus sign here. For the sample, strong results were picked, then their nearest neighbours and some compounds at random.
# Target: human ether-à-go-go-related gene (hERG) potassium channel (human, UniProt Q12809)
# Test: primary screen, population patch clamp on CHO cells stably expressing hERG; higher = less effect of the substance
# 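Note: peak tail current of the secondary pulse compared with the same well before compound.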
# Sequence of human ether-à-go-go-related gene (hERG) potassium channel (Q12809 whole entry, looked up): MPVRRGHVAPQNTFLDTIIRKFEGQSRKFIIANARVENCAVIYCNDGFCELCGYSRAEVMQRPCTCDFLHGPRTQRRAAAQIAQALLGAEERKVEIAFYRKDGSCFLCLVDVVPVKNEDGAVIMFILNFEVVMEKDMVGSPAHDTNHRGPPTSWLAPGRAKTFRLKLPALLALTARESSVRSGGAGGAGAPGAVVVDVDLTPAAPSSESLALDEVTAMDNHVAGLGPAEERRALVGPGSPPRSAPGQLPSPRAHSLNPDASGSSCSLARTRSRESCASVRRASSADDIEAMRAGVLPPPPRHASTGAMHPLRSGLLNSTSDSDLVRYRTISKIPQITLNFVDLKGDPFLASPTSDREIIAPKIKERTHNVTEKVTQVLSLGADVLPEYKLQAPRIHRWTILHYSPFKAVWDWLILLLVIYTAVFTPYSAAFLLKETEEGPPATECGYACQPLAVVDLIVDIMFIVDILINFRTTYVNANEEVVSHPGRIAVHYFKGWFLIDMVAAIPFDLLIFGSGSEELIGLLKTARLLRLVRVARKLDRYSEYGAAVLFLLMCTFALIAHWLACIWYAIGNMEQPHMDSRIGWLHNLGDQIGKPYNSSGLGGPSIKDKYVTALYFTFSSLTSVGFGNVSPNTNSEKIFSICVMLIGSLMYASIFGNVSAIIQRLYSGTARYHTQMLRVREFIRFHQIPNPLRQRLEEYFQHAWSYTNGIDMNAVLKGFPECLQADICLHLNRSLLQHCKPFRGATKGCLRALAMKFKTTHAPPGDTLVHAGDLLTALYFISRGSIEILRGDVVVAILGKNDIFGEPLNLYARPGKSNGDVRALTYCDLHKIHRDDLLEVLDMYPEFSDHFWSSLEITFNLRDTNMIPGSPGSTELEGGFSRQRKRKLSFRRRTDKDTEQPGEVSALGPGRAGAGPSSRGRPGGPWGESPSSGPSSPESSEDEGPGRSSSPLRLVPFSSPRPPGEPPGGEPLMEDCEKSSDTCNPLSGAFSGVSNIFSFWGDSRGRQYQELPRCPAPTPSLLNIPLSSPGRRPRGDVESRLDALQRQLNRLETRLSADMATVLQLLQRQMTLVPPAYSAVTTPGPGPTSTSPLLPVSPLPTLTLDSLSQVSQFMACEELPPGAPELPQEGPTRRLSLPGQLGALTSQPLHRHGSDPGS
row,SMILES,"hERG current change (%, negative = inhibition) at 10uM"
1,O=C(NCCCN1CCOCC1)c1cc(S(=O)(=O)N2CCN(c3ccccc3)CC2)ccc1Cl,-76.6%
2,COc1ccc(N2CCN(C(=O)c3ccc4c(c3)[nH]c(=S)n3c5ccccc5nc43)CC2)cc1,16.7%
3,Cc1ccc(CN2CC[C@H]3C=CCc4cccc(c43)C2)cc1,-22.1%
4,O=C1CSC(=S)N1c1ccc(Cl)c(Cl)c1,20.7%
5,COc1ccccc1NC(=O)c1cnc(SC)nc1,19.2%
6,O=C(Nc1ccc2c(c1)OCO2)[C@@H]1CCCN1S(=O)(=O)c1cccc2cccnc12,-6.18%
7,CCOC(=O)C1CCN(C(C)C(=O)c2c[nH]c3ccccc23)CC1 (centres unmarked),-42.2%
8,Fc1ccc(C2CC(c3ccccc3)Nc3ncnn32)cc1 (centres unmarked),-45.9%
9,O=C(Nc1ccc2ccccc2c1)c1ccc(Cl)cc1Cl,31%
10,Cc1ccc(-n2c(SCC(=O)N/N=C/c3c(C)nn(-c4ccccc4)c3C)nc3ccccc3c2=O)cc1,-7.33%
11,Cc1nc2sccn2c(=O)c1S(=O)(=O)NCc1ccccc1,-2.53%
12,COc1ccc(CCNC(=O)CSc2n[nH]c(N)n2)cc1OC,30.1%
13,COc1cc(NC(=S)NC(=O)c2ccccc2C)ccc1NC(=O)c1cccs1,-1.24%
14,CC1CCC(NC(=O)CN2CCC(n3nnc4cc(F)ccc43)CC2)CC1 (centres unmarked),-58.4%
15,CCN(CCC(=O)Nc1cc(OC)cc(OC)c1)Cc1ccccc1,-65.1%
16,CCOC(=O)N1CCN(c2ncnc3c2[nH]c2ccc(F)cc23)CC1,-2.67%
17,CCCn1c(SCc2nc(-c3cccs3)no2)nnc1-c1ccncc1,-4.13%
18,COc1ccc(OC)c(NC(=O)CSc2ccc(-c3cccnc3)nn2)c1,-17.6%
19,Cl.O=C(COc1ccc(Cl)cc1Cl)NCCCn1ccnc1,-38.6%
20,COc1ccc(OC)c(CN2CCN(CC(=O)Nc3ccccc3C(=O)NC3CC3)CC2)c1,-82.5%
21,CS(=O)(=O)N1CCN(c2nc(-c3ccc(F)cc3)cs2)CC1,-77.2%

row,SMILES,"hERG current change (%, negative = inhibition) at 10uM"
1,CC1CN(C(=O)/C(C#N)=C2\N=C(NC(=O)c3ccc(F)cc3)c3ccccc32)CC(C)O1 (centres unmarked),14.1%
2,CN(CC(=O)Nc1cccnc1)S(=O)(=O)c1ccc(Br)cc1,-21.3%
3,O=C(NCCc1ccccc1F)C1CC(=O)N(c2ccccc2)C1 (centres unmarked),1.17%
4,CC(C)n1c(NCc2cccs2)nc2ccccc21,-12.6%
5,COC(=O)c1ccc(Cn2nc(-c3ccc(C)cc3)ccc2=O)cc1,23.5%
6,COc1ccc(Cl)cc1NC(=O)CSc1nnc(Cc2cccn2C)n1-c1ccc(F)cc1,-34.6%
7,CCc1cccc2c(C(=O)CCl)c[nH]c12,-14.3%
8,COc1cc(C(=O)N2CCN(C/C=C/c3ccccc3)CC2)cc(OC)c1OC,-35%
9,CCN(CC)c1ccc(/C=C(/C#N)C(=O)NCc2ccccc2)o1,2.6%
10,COc1ccc(-c2csc(NC(=O)c3ccc(C(C)(C)C)cc3)c2C(=O)O)cc1,24.9%
11,COC(=O)C1=C(c2ccc(F)cc2OCc2ccccc2)C[C@@H]2CC[C@H]1N2C(=O)NC(C)C,-35.3%
12,O=C(CCc1nc2ccccc2c(=O)[nH]1)Nc1nnc(SCc2ccc(F)cc2)s1,7.47%
13,C=CCN1C(=O)c2ccc(C(=O)N(C)CC(=O)Nc3ccc(Br)cc3C)cc2C1=O,-52.5%
14,Cc1cccc(-n2ncc3c2CCCC3NC(=O)Cc2c(C)noc2C)c1C (centres unmarked),15.9%
15,CC1CCN(CCOc2ccc(OCc3ccccc3)cc2)CC1.O=C(O)C(=O)O,-70.9%
16,CCCCNC(=O)c1ccc2c(c1)N(CC)C(=O)CS2,-2.74%
17,CCOC(=O)c1c(NC(=S)Nc2ccc(OC)cc2)sc2c1CCC2,14%
18,CN1CCN(C(=O)c2ccc3c(c2)N(Cc2cccc(Cl)c2)C(=O)c2ccccc2S3=O)CC1 (centres unmarked),-19.5%
19,CC1CC(C)CN(C(=O)CSc2nc(Cc3cccs3)nc3ccccc23)C1 (centres unmarked),-13%
20,CCCc1cc(Nc2ccccc2)n2ncnc2n1,2.69%
21,Cn1c(OCc2cccnc2)nc2c1c(=O)n(Cc1ccc(F)cc1)c(=O)n2C,-51.9%

row,SMILES,"hERG current change (%, negative = inhibition) at 10uM"
1,Cc1ccc2nc3c(cc(C(=O)NC4CCCC4)c(=N)n3C3CCCCC3)c(=O)n2c1,-77.2%
2,Cc1nc2sc(C)c(C)c2c(=O)[nH]1,13.7%
3,Cc1cc(N2CCN(c3ccc(F)cc3)CC2)nc2cc(O)ccc12,-75.9%
4,O=C(c1ccc2c(c1)OCCCO2)N1CCCCC1,11.7%
5,CCC(=O)Nc1ccc(C(=O)c2ccccc2)cc1,-9.96%
6,COCCNS(=O)(=O)c1cc(C(=O)O)ccc1OC,15.9%
7,COc1ccc(C)cc1N(CC(=O)O)S(=O)(=O)c1ccc(C)cc1,17.1%
8,CCS(=O)(=O)NCC(c1cccnc1)N1CCN(c2ccc(OC)cc2)CC1 (centres unmarked),-11.3%
9,CC(C(=O)N1CCc2ccccc21)N1CCN(Cc2ccccc2)CC1 (centres unmarked),-34%
10,Cc1ccc(C)c(Cn2nnc3c(=O)[nH]c(C4CCCN(C(=O)c5cccs5)C4)nc32)c1 (centres unmarked),0.859%
11,CCOC(=O)C1CCN(C(=O)c2cccc(C(=O)N3CCC(C(=O)OCC)CC3)c2)CC1,4.75%
12,Cn1c(=O)c2c(SCc3cccnc3)nc(CC(C)(C)C)nc2n(C)c1=O,-59.6%
13,Cc1nc2ccc(-c3nc4ccccc4[nH]3)cc2[nH]1,7.78%
14,COc1ccc(NC(=O)CN(Cc2ccccc2)Cc2ccccc2)cc1S(N)(=O)=O,-36.7%
15,Cc1ccc2oc3nc(C)c(C(=O)Nc4cccc(C(F)(F)F)c4)cc3c(=O)c2c1,6.48%
16,Cc1cc(O)c(C=O)c2c1C(=O)Oc1c(CO)c(O)c3c(c1O2)C(O)OC3=O (centres unmarked),0.355%
17,O=[N+]([O-])c1ccc(Nc2ccc(Cl)cc2)nc1,21.7%
18,COc1ccc(CC2(CO)CCN(CC3=Cc4cc(Cl)ccc4OC3)CC2)cc1,-58.3%
19,CN1CCN(CC(O)COC(c2ccccc2)c2ccccc2)CC1 (centres unmarked),11.2%
20,Cc1nc2c(cc1C(=O)N/N=C/c1ccc([N+](=O)[O-])cc1)c(=O)n(C)c(=O)n2C,-12%
